About 3,500 (0.97%) of roughly 360,000 compounds were called active. The sample as a whole holds a higher share of actives than the screen did. Values without a mark were called inactive.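 The calls were made as follows: active = activation above a per-plate cutoff, the mean activation of sample wells on that plate plus 3 SD (cut at about 8% in these data); inactive = the rest.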
target: Melanocortin receptor 4 (Homo sapiens) (UniProt P32245); test: MC4R agonists recruiting beta-arrestin, primary screen, cell-based, luminescence, agonist arm of biased-ligand search (AID 540308); conditions: U2OS MC4R beta-arrestin complementation, at 8.9 µM, active compounds read high, percent of melanotan II response, DMSO zero
Sequence (P32245 whole entry, looked up): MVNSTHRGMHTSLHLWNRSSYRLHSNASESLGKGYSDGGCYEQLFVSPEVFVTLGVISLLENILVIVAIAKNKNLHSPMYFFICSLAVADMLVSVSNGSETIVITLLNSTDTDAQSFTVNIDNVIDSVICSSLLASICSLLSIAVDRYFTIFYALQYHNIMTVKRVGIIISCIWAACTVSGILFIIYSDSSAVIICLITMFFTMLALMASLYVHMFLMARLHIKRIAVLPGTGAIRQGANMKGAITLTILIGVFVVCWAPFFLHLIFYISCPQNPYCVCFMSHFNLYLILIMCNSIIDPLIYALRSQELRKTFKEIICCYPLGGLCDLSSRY

In the case of COc1ccccc1-c1cc(NC(C)=O)c2ncc(-c3ccc(F)cc3)n2c1, the activation is reported as 10.3% (active).
In the case of CC(=O)Nc1cc(-c2ccccc2F)cn2c(-c3cccc(C(F)(F)F)c3)cnc12, the activation is reported as 22.5% (active).
In the case of COc1cccc(-c2cnc3c(NC(C)=O)cc(-c4cc(F)ccc4OC)cn23)c1, the activation is reported as 29.8% (active).
In the case of CC(=O)Nc1cc(-c2ccccc2N(C)C)cn2c(-c3ccc(F)c(Cl)c3)cnc12, the activation is reported as 25.4% (active).
With Cc1ccc(-c2cnc(C(O)c3cc(Cl)cc(Cl)c3)[nH]2)cc1 (stereo not drawn) the activation was 9.5% (active).
With Cc1ccc(Nc2nnc(SCc3ccccc3)s2)cc1 the activation was 16.6% (active).
For Cc1ccccc1NC(=O)c1ccc(COc2ccc3c(C)cc(=O)oc3c2)cc1, the activation was 19.5% (active).
With CCN1CCC2(CC1)N=C(c1ccc(F)cc1)C(=S)N2C(=O)c1ccc(C)cc1 the activation was 11.5% (active).
COc1ccc2sc(-c3ccc(S(C)(=O)=O)cc3)c(C#Cc3cncn3C)c2c1 was tested, and the activation was 35.2% (active).
In the case of COc1ccc(C)c(Cn2c(-c3nonc3N)nc3ccccc32)c1, the activation is reported as 12.1% (active).
COCCN(CCOC)S(=O)(=O)c1ccc(C(=O)Nc2nc3c(s2)CCc2ccccc2-3)cc1 was tested, and the activation was 15.6% (active).
For COc1ccc(C(=O)c2oc3ccc(Br)cc3c2NC(C)=O)cc1, the activation was 11.7% (active).
In the case of Cc1ccc(-n2nc(C)c(/C=N/NC(=O)c3cccs3)c2Cl)cc1, the activation is reported as 20.9% (active).
For CCC(=O)c1cc2c(cc1NC(=O)c1cccs1)OCCO2, the activation was 23.2% (active).
In the case of COc1ccc(/C=N/NC(=O)Nc2ccc3nsnc3c2)c(OC)c1, the activation is reported as 13.5% (active).
In the case of O=C(NCCNc1ccc([N+](=O)[O-])cc1)c1cccc2c(Br)cccc12, the activation is reported as 8.32% (active).
CCCCCCCCCCOC(=O)Cn1c(COc2cccc(OC)c2)[n+](C)c2ccccc21 was tested, and the activation was 21.1% (active).
For CCCCCCCCCCOC(=O)Cn1c(COc2ccc(C)cc2)[n+](C)c2ccccc21, the activation was 16.7% (active).

Point of comparison: O=C(Nc1ccc(Cl)cc1)c1csc([C@H]2C[C@H](O)[C@@H](CO)O2)n1, activation -0.15%. Against it:
- CC(=O)Nc1cccc(-c2cc(NC(C)=O)c3ncc(-c4ccccc4)n3c2)c1 — higher, 6.05%
- CC(=O)Nc1cccc(-c2cc(NC=O)c3ncc(-c4ccc(F)c(Cl)c4)n3c2)c1 — higher, 5.15%
- CC(=O)Nc1cc(-c2ccc(N3CCN(C)CC3)cc2)cn2c(-c3ccc(F)cc3)cnc12 — higher, 0.23%
- COc1ccc(-c2cc(NC(C)=O)c3ncc(-c4cc(OC)c(OC)c(OC)c4)n3c2)cn1 — lower, -0.61%
- CC(=O)Nc1cc(-c2cccc(CO)c2)cn2c(-c3cccc(C(F)(F)F)c3)cnc12 — higher, 4.6%
- CC(=O)Nc1cc(-c2ccc(N3CCN(C)CC3)cc2)cn2c(-c3cccc(C(=O)N(C)C)c3)cnc12 — higher, 0.62%
- COc1cccc(-c2cnc3c(NC(C)=O)cc(-c4cccc(NC(C)=O)c4)cn23)c1 — higher, 7.42%
- COc1cccc(-c2cc(NC(C)=O)c3ncc(-c4cccc(C(C)=O)c4)n3c2)c1 — higher, 3%
- COC(=O)Cc1ccc(OC2(C)CCN(Cc3ccc4c(c3)OCCO4)C2)cc1 (stereo not drawn) — lower, -0.74%
- CC1(C(=O)NS(=O)(=O)Cc2cccc(Cl)c2)CCN1C(=O)Cc1ccccc1 (stereo not drawn) — lower, -0.92%
- NC(c1csc(NC(=O)Nc2ccccc2Oc2ccccc2)n1)c1ccccc1Cl (stereo not drawn) — higher, 5.13%
- CCCNC(=O)C1(C)CCN(Cc2csc(-c3ccc(Cl)cc3)n2)C1 (stereo not drawn) — lower, -0.8%
- CCOC(=O)C1(Cc2cccc(OC)c2)CCCN(C(=O)CCSC)C1 (stereo not drawn) — lower, -1.03%
- CCCC(=O)N1CCC1(C)C(=O)NS(=O)(=O)c1ccc(Cl)cc1 (stereo not drawn) — lower, -0.17%
- OC(c1ccc(Cl)cc1)c1ncc(-c2ccc(Cl)cc2)[nH]1 (stereo not drawn) — higher, 1.64%
- Cc1cccc(-c2cnc(C(O)c3cc(C)cc(C)c3)[nH]2)c1 (stereo not drawn) — lower, -1.6%
- C#CCNC(=O)[C@H](Cc1ccc(C(=O)c2ccccc2)cc1)NC(=O)OC(C)(C)C — lower, -0.75%
- Cc1ccc(Nc2nnc(SC(C)C(=O)NC3CC3)s2)cc1 (stereo not drawn) — higher, 1.11%
- Cc1ccc(Nc2nc(N)nc(CSc3nnc(C)s3)n2)cc1 — lower, -0.99%
- OC[C@@H]1CN(C2CCCC2)C[C@H](n2cnc3c(NC4CCC4)ncnc32)O1 — lower, -0.37%
- CCN(C(=O)COC(=O)c1ccc(COc2ccc3c(C)cc(=O)oc3c2)cc1)C1CCS(=O)(=O)C1 (stereo not drawn) — lower, -3.78%
- CCOC(=O)c1cc(=O)c2ccc(OCc3ccccc3)cc2o1 — lower, -0.49%
- Cc1ccc(CC2(C)C(=O)Nc3ccc(OC(F)(F)F)cc32)cc1 (stereo not drawn) — higher, 6.29%
- CC1(Oc2ccccc2-c2ccno2)CCN(Cc2ccc(-c3ccccc3)o2)C1 (stereo not drawn) — lower, -0.57%
- CCc1nc2c(OCCOc3ccccc3)cccn2c1N(C=O)Cc1ccc(OC)cc1 — lower, -1.25%
- CCc1nc2c(OCCOc3ccccc3)cccn2c1N(C)C(=O)c1ccccc1F — lower, -0.99%
- N#Cc1ccc(-c2ccc3nccn3c2)cc1 — lower, -0.91%
- O=C(Nc1ccc(OCCO)cc1)c1csc([C@H]2C[C@H](O)[C@@H](CO)O2)n1 — higher, 1.86%
- Cc1ccc(SCC(=O)N2CCN(c3ccc(F)cc3)CC2)cc1 — lower, -0.3%
- CCN1CCC(O)(/C=C/c2ccc(C)cc2)C(C(=O)/C=C/c2ccc(C)cc2)C1 (stereo not drawn) — lower, -1.73%
- COc1ccc(-c2sc3ccc(OC)cc3c2C#Cc2ccccn2)cc1 — lower, -2.74%
- COc1ccc2sc(-c3ccc(S(C)(=O)=O)cc3)c(-c3ccc(C(N)=O)cc3)c2c1 — higher, 0.87%
- CC1(C(=O)O)CCN1C(=O)/C=C/c1ccccc1 (stereo not drawn) — higher, 0.27%
- COc1ccccc1CNC(=O)c1cc(-c2cc(Cl)ccc2C)n[nH]1 — lower, -0.81%
- Cc1ccc(NS(=O)(=O)c2cc3c(cc2Br)NC(=O)CO3)cc1C — higher, 1.67%
- COc1ccccc1Cn1c(CO)nc2ccccc21 — higher, 1.82%
- CCn1c(C(O)c2cc(OC)ccc2OC)nc2ccccc21 (stereo not drawn) — lower, -1.32%
- CCCNC(=O)C1(C)CCCN(Cc2cccc(C(F)(F)F)c2)C1 (stereo not drawn) — higher, 0.13%
- COc1cccc(CNc2nc(NCc3ccccc3OC)nc3ccsc23)c1 — lower, -1.7%
- COc1ccc(-c2ccc(C(=O)NCCN3CCOCC3)c3occc23)c(C)c1 — lower, -2.32%
- CCNC(=S)Nc1ccc2c(c1)c(=O)n(C)n2Cc1ccc(Cl)cc1 — lower, -1.45%
- COCCN(CC(=O)Nc1ccccc1C)S(=O)(=O)c1ccc(S(=O)(=O)N2CCCC2)cc1 — lower, -3.53%
- C=CCN(CC=C)S(=O)(=O)c1ccc(C(=O)Nc2nc3c(s2)CCc2ccccc2-3)cc1 — higher, 1.77%
- OC(c1cc(Cl)cc(Cl)c1)c1ncc(-c2ccccc2C(F)(F)F)[nH]1 (stereo not drawn) — lower, -0.63%
- OC[C@@H]1CN(Cc2ccncc2)C[C@H](n2cnc3c(N4CCN(c5ccccc5)CC4)ncnc32)O1 — higher, 0.16%
- CC1(C(=O)NS(=O)(=O)c2ccc(Cl)cc2)CCN1C(=O)CC1CCCC1 (stereo not drawn) — higher, 1.72%
- COc1ccc2oc(=N)c(C(=O)Nc3ccc(Br)cc3)cc2c1 — higher, 1.15%
- CC(C)C(=O)Nc1c(C(=O)c2ccc(F)cc2)oc2ccccc12 — higher, 1.16%
- CCN(CC(=O)Nc1ccccc1C(=O)NC1CC1)Cc1cccs1 — lower, -0.58%
- Cc1nn(-c2ccccc2)c(NC(=O)c2cccs2)c(-c2ccc(Cl)cc2)c1=O — lower, -1.07%
- Cc1nn(-c2ccccc2)c(Cl)c1/C=N/NC(=O)c1nn(C)cc1[N+](=O)[O-] — lower, -2.85%
- COc1cccc(NC(=O)C2(C)CCN2C(=O)CCC2CCCC2)c1 (stereo not drawn) — higher, 2.96%
- COc1cc(NC(=O)c2cccs2)ccc1NC(=O)c1ccccc1Cl — higher, 0.56%
- COc1cc(NC(=O)c2ccc3c(c2)OCO3)ccc1NC(=O)c1cccs1 — lower, -0.83%
- COc1ccc(-c2[nH]ncc2/C=N/NC(=O)c2cc(Br)ccc2O)c(OC)c1 — higher, 0.86%
- COc1ccc(S(=O)(=O)NNC(=O)Nc2ccc(C)cc2)c(OC)c1 — higher, 0.62%
- CC(CNc1ccc([N+](=O)[O-])cc1)NC(=O)c1ccccc1Br (stereo not drawn) — higher, 0.96%
- O=C(NCCNc1ccc([N+](=O)[O-])cc1Cl)c1ccccc1F — lower, -1.37%
- CC(=O)Oc1ccc(Cn2c(C)c(C(=O)NCc3ccc(C#N)cc3)sc2=O)cc1 — higher, 0.49%
- CCCCOc1ccc(NC(=O)CSCC(=O)OCC)cc1 — higher, 0.02%
- Cc1ccc(COc2ccc(C(=O)NN)cc2)cc1 — higher, 6.84%
- COCCCNC(=O)c1ccc(-c2c(C)noc2C)c2ccoc12 — lower, -0.44%
- COc1cc(NC(=O)c2cc(-c3ccc(F)cc3OC(C)C)n[nH]2)cc(OC)c1OC — higher, 3.09%
- Cc1ccc(C)c(C(O)c2ncc(-c3cccc4ccccc34)[nH]2)c1 (stereo not drawn) — lower, -2.84%
- O=C(NCCCN1CCCCC1)c1ccc2c(c1)NC(=O)C(N1CCOCC1)S2 (stereo not drawn) — lower, -0.87%
- CCCNC(=O)c1cc(C2CCCCN2S(=O)(=O)c2ccc(C#N)cc2)on1 (stereo not drawn) — higher, 0.19%
- O=C(NCCN1CCOCC1)c1ccccc1N1C(=O)[C@@H]2Cc3c([nH]c4ccccc34)C(c3cccc(Cl)c3)N2C1=O (stereo partly drawn) — lower, -1.7%
- Cc1ccc(C(O)c2ncc(-c3ccccc3F)[nH]2)cc1F (stereo not drawn) — lower, -0.39%
- COc1ccc(C(NC(=O)C2CCN(CCCc3ccccc3)CC2)c2cccs2)cc1 (stereo not drawn) — higher, 0.65%
